The record followed here is PubChem BioAssay (Tox21).

Assay [1] is described as follows: qHTS RealTime-Glo MT Cell Viability Assay in HEK293 cells - 40 hour (AID 1224874). Also: nearly all actives have a fitted effect of over 50% in size. Also: potency is read from the fitted curve at half-maximal effect. The note with it: RealTime-Glo luminescence; max response: hits give low values. Put shortly:
(§1)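 HEK293 cells mixed with RealTime-Glo reagents (NanoLuc plus cell-permeant prosubstrate) at 600 cells/well, preincubated 5 h at 37 C/5% CO2, then given 23 nL compound in DMSO. Nonlytic luminescence from viable cells was read at 0, 8, 16, 24, 32 and 40 h.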
For orientation: In qHTS, concentration-response curves come from the screen itself.

Assay [2] is described as follows: A CellTox Green Cytotoxicity Assay to monitor cytotoxicity in HEK293 cells - 24 hour (AID 1224875). Also: nearly all actives have a fitted effect of over 45% in size. Also: potency is read from the fitted curve at half-maximal effect. As to activity change: series mostly up to about 77 µM. Put shortly:
(§2)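 HEK293 cells premixed with CellTox Green dye were seeded at 600 cells/well and left 5 h at 37 C/5% CO2 before pin transfer of 23 nL compound in DMSO. Fluorescence from dye bound to dead-cell DNA was read during 40 h treatment.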

Assay [3] is described as follows: A CellTox Green Cytotoxicity Assay to monitor cytotoxicity in HepG2 cells - 16 hour (AID 1224876). Also: nearly all actives have a fitted effect of over 45% in size. Also: potency is read from the fitted curve at half-maximal effect. In short, it runs like this:
(§3)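 HepG2 cells were seeded together with the CellTox Green dye at 600 cells/well, left 5 h at 37 C/5% CO2, then given compounds in DMSO. Fluorescence from dye bound to dead-cell DNA was read repeatedly over 40 h of treatment at 37 C.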

Assay [4] is described as follows: qHTS RealTime-Glo MT Cell Viability Assay in HepG2 cells - 32 hour (AID 1224877). Also: nearly all actives have a fitted effect of over 55% in size. Also: potency is read from the fitted curve at half-maximal effect. In short, it runs like this: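 qHTS, HepG2, 600 cells/well, RealTime-Glo (NanoLuc + prosubstrate) added with cells; 5 h preincubation; DMSO compound addition; 37 C; luminescence at 0/8/16/24/32/40 h.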
Assay [5] in a line: A CellTox Green Cytotoxicity Assay to monitor cytotoxicity in HepG2 cells - 24 hour (AID 1224878). Also: nearly all actives have a fitted effect of over 45% in size. Also: potency is read from the fitted curve at half-maximal effect. In short, it runs like this: as §3
Assay [6] can be described thus: A CellTox Green Cytotoxicity Assay to monitor cytotoxicity in HepG2 cells - 40 hour (AID 1224879). Also: nearly all actives have a fitted effect of over 40% in size. Also: potency is read from the fitted curve at half-maximal effect. In short, it runs like this:
as §3

A short description of assay [7]: qHTS RealTime-Glo MT Cell Viability Assay in HEK293 cells - 0 hour (AID 1224880). Also: top concentration of the series differs between compounds; nearly all actives have a fitted effect of over 45% in size. In short, it runs like this:
as §1

Assay [8] is described as follows: A CellTox Green Cytotoxicity Assay to monitor cytotoxicity in HEK293 cells - 32 hour (AID 1224881). Also: nearly all actives have a fitted effect of over 40% in size. Also: potency is read from the fitted curve at half-maximal effect. In short, it runs like this: as §2
Assay [9] is described as follows: A CellTox Green Cytotoxicity Assay to monitor cytotoxicity in HepG2 cells - 0 hour (AID 1224882). Also: nearly all actives have a fitted effect of over 35% in size. In short, it runs like this:
as §3

The nature of assay [10]: A CellTox Green Cytotoxicity Assay to monitor cytotoxicity in HepG2 cells - 32 hour (AID 1224883). Also: nearly all actives have a fitted effect of over 50% in size. Also: potency is read from the fitted curve at half-maximal effect. Put shortly: as §3

A number with no mark means an inactive call. Records with an inconclusive call do not appear. The source made the active and inactive calls. Calls follow the shape of the dose curve; as a rule, active = well fitted curve in the direction sought with a large enough effect in the repeat runs; inconclusive = weak or mixed curves; inactive = no such curve, though single readings can be large; an effect the other way counts as inactive or inconclusive.
% is scaled to controls: 0 for no effect and ±100 for the full control effect.

With `C/C=C/C(=O)C1=C(C)C=CCC1(C)C`, in [1], the max response was 1.31%. The Potency result in assay [2], in assay [3], in [4], in [5], in assay [6] and in assay [7] was “inactive” each time. For the same compound, the Potency result in assay [8], in assay [9] and in assay [10] was “inactive” throughout.

In the case of `Oc1ccc2c(c1)CCC2`, the max response in [1] was -3.07%. For the same compound, the Potency entry in assay [2], in assay [3], in assay [4], in [5], in assay [6] and in assay [7] was “inactive” throughout. Further, the Potency entry in [8], in assay [9] and in assay [10] was “inactive” throughout.

As to `C=Cc1ccncc1`, the max response in assay [1] is -1.15%. For the same compound, the Potency entry in assay [2], in assay [3], in [4], in [5], in assay [6] and in [7] was “inactive” in each case. Moreover, the Potency result in assay [8], in [9] and in assay [10] was “inactive” throughout.

Turning to `O[Si](c1ccccc1)(c1ccccc1)c1ccccc1`, the Potency in [1] was 38.9 µM (active). The Potency entry in assay [2], in assay [3], in [4], in assay [5], in [6] and in [7] was “inactive” in each case. For the same compound, the Potency result in [8], in assay [9] and in assay [10] was “inactive” throughout.

For `CCn1c2ccccc2c2ccccc21`, the max response in assay [1] was -15.2%. Also, the Potency entry in assay [2], in [3], in assay [4], in [5], in [6] and in [7] was “inactive” in each case. The Potency entry in [8], in [9] and in [10] was “inactive” in each case.

With `CC1(C)[C@H]2CC[C@]1(C)C(=O)C2`, the max response in assay [1] is 16%. In addition, the Potency entry in [2], in assay [3], in assay [4], in assay [5], in assay [6] and in assay [7] was “inactive” each time. Moreover, the Potency result in assay [8], in assay [9] and in [10] was “inactive” each time.

Regarding `CCc1cccc(C)c1N(C(=O)C(=O)O)C(C)COC` (stereo not drawn), the max response in [1] is 10.9%. Also, the Potency result in assay [2], in assay [3], in assay [4], in assay [5], in assay [6] and in assay [7] was “inactive” throughout. Also, the Potency result in [8], in [9] and in [10] was “inactive” each time.

For `CCCCNc1ccc(NCCCC)c2c1C(=O)c1ccccc1C2=O`, in [1], the max response is -1.48%. Also, the activity change in [2] was 0.143% [at 15.8 µM, hits give high values]. Further, the cytotoxicity increase in assay [3] was -0.637% [at 15.8 µM]; in [6], -3.23% [at 15.8 µM]; in assay [8], -0.0716% [at 15.8 µM]; in [10] it was -3.73% [at 15.8 µM]. Besides, the activity change, negative = cytotoxic in [4] is -3.72% [at 15.8 µM]. Besides, the cytotoxicity is -4.17% [at 15.8 µM] in assay [5] and 3.56% [at 15.8 µM] in assay [9]. Moreover, the activity change, negative = cytotoxicity in assay [7] is -4.14% [at 15.8 µM].

For `C[C@H]1O[C@@H](O[C@H]2CC[C@@]3(C)[C@H](CC[C@@H]4[C@@H]3C[C@@H](O)[C@]3(C)[C@@H](C5=CC(=O)OC5)CC[C@]43O)C2)C[C@H](O)[C@@H]1O[C@H]1C[C@H](O)[C@H](O[C@H]2C[C@H](O)[C@H](O[C@@H]3O[C@H](CO)[C@@H](O)[C@H](O)[C@H]3O)[C@@H](C)O2)[C@@H](C)O1`, the Potency in assay [1] is 0.239 µM (active). Also, the Potency entry in [2], in [3], in assay [4], in assay [5], in assay [6] and in [7] was “inactive” each time. The Potency entry in assay [8], in assay [9] and in [10] was “inactive” in each case.

Regarding `Nc1ccc2c(S(=O)(=O)O)cccc2c1S(=O)(=O)O`, the max response in [1] is 5.38%. Moreover, the Potency entry in [2], in assay [3], in [4], in assay [5], in assay [6] and in [7] was “inactive” in each case. For the same compound, the Potency entry in assay [8], in assay [9] and in assay [10] was “inactive” each time.

Take `CCOC=C(C(=O)OCC)C(=O)OCC`: the max response in [1] is -0.307%. For the same compound, the Potency entry in assay [2], in assay [3], in assay [4], in assay [5], in assay [6] and in [7] was “inactive” throughout. The Potency entry in assay [8], in assay [9] and in assay [10] was “inactive” each time.

Regarding `O=C(O)C[C@H](O)C[C@H](O)/C=C/c1c(C2CC2)nc2ccccc2c1-c1ccc(F)cc1`, the max response in [1] was -20.4%. The activity change in assay [2] is 1.41% [at 15.8 µM, hits give high values]. In addition, the cytotoxicity increase in [3] is 7.91% [at 15.8 µM]; in assay [8], -0.515% [at 15.8 µM]. Also, in assay [4], the activity change, negative = cytotoxic is -27.7% [at 15.8 µM]. Also, the Potency in [5], in assay [6] and in [10] was 2.61 µM (active) throughout. In [7], the activity change, negative = cytotoxicity was 8.78% [at 15.8 µM]. Moreover, the cytotoxicity in assay [9] was 0.628% [at 15.8 µM].

With `CC/C(=C(/c1ccc(O)cc1)c1ccc(OCCN(C)C)cc1)c1ccccc1`, the Potency is 8.12 µM (active) in assay [1]; 25.7 µM (active) in assay [2]; 25.7 µM (active) in assay [3]; 14.4 µM (active) in [4]; 18.2 µM (active) in assay [5]; 12.9 µM (active) in [6]. For the same compound, the values for the Potency in assay [8] and in assay [10] were 22.9 µM (active) and 14.4 µM (active), respectively. The Potency entry in assay [7] and in assay [9] was “inactive” in each case.

Consider `CC(c1cc(C(C)(C)C)cc(C(C)(C)C)c1O)c1cc(C(C)(C)C)cc(C(C)(C)C)c1O`, for which the Potency in assay [1] is 19.5 µM (active). Besides, the Potency result in assay [2], in [3], in assay [4], in [5], in assay [6] and in assay [7] was “inactive” in each case. In addition, the Potency entry in [8], in assay [9] and in assay [10] was “inactive” each time.

In the case of `Nc1cc([N+](=O)[O-])ccc1Cl`, the max response in assay [1] is 0.705%. In addition, the Potency result in assay [2], in assay [3], in [4], in assay [5], in assay [6] and in assay [7] was “inactive” each time. For the same compound, the Potency result in [8], in assay [9] and in assay [10] was “inactive” each time.

For the compound `CC(=O)Nc1ccc(N=Nc2cc(C)ccc2O)cc1`, in [1], the max response was -19.1%. The Potency result in assay [2], in [3], in assay [4], in assay [5], in assay [6] and in assay [7] was “inactive” each time. Further, the Potency entry in [8], in [9] and in [10] was “inactive” each time.

Turning to `O=C(O)CN(CCCN(CC(=O)O)CC(=O)O)CC(=O)O`, in assay [1], the max response is -7.68%. In addition, the activity change in assay [2] is 1.78% [at 15.8 µM, hits give high values]. For the same compound, the cytotoxicity increase was -15.6% [at 15.8 µM] in assay [3], -13.1% [at 15.8 µM] in assay [6], 1.94% [at 15.8 µM] in [8] and -13.5% [at 15.8 µM] in assay [10]. Further, the activity change, negative = cytotoxic in [4] is 7.15% [at 15.8 µM]. Moreover, the cytotoxicity in assay [5] was -12.4% [at 15.8 µM]. Further, the activity change, negative = cytotoxicity in assay [7] was -10.1% [at 15.8 µM].

On to `C=CC(=O)OCCOC1C2CCC1C1CC=CC12` (stereo not drawn), for which the max response in [1] is 6.38%. In assay [2], the activity change is 0.179% [at 15.8 µM, hits give high values]. The cytotoxicity increase in [3] is -1.04% [at 15.8 µM]; in assay [6], -11.6% [at 15.8 µM]; in [8] it was -0.486% [at 15.8 µM]; in assay [10], -7.81% [at 15.8 µM]. For the same compound, the activity change, negative = cytotoxic in [4] was 3.75% [at 15.8 µM]. Also, the values for the cytotoxicity in assay [5] and in [9] were -5.89% [at 15.8 µM] and -3.66% [at 15.8 µM], respectively. For the same compound, the activity change, negative = cytotoxicity in assay [7] is 4.39% [at 15.8 µM].

With `[Cl][Sc]([Cl])[Cl]`, in assay [1], the max response was -3.01%. The Potency result in [2], in assay [3], in assay [4], in assay [5], in assay [6] and in assay [7] was “inactive” in each case. Besides, the Potency result in assay [8] and in assay [10] was “inactive” each time.
